# Assay results published in ChEMBL document CHEMBL3988442, “University of Dundee, Small-Polar-MMV Screening Library” (2021).
# For some of these results: Measured potencies and affinities stand elsewhere.
# How the values were obtained:
# Parameters in all cases: scale not given: direction of the effect not stated beside the values
# [1] = molecular target: Protein translocase subunit SecA (Escherichia coli (strain K12)) (UniProt P10408); test: Assay to Identify E. coli SecA ATPase Inhibitors; type: functional; conditions: 30 µM
# [2] = molecular target: T1, Ubiquitin-activating enzyme e1, putative (Leishmania donovani (strain BPK282A1)) (UniProt E9BSI1); test: Leishmania donovani Ubiquitin Activating Enzyme (LdE1); type: functional; conditions: 30 µM
# T1 sequence (whole entry): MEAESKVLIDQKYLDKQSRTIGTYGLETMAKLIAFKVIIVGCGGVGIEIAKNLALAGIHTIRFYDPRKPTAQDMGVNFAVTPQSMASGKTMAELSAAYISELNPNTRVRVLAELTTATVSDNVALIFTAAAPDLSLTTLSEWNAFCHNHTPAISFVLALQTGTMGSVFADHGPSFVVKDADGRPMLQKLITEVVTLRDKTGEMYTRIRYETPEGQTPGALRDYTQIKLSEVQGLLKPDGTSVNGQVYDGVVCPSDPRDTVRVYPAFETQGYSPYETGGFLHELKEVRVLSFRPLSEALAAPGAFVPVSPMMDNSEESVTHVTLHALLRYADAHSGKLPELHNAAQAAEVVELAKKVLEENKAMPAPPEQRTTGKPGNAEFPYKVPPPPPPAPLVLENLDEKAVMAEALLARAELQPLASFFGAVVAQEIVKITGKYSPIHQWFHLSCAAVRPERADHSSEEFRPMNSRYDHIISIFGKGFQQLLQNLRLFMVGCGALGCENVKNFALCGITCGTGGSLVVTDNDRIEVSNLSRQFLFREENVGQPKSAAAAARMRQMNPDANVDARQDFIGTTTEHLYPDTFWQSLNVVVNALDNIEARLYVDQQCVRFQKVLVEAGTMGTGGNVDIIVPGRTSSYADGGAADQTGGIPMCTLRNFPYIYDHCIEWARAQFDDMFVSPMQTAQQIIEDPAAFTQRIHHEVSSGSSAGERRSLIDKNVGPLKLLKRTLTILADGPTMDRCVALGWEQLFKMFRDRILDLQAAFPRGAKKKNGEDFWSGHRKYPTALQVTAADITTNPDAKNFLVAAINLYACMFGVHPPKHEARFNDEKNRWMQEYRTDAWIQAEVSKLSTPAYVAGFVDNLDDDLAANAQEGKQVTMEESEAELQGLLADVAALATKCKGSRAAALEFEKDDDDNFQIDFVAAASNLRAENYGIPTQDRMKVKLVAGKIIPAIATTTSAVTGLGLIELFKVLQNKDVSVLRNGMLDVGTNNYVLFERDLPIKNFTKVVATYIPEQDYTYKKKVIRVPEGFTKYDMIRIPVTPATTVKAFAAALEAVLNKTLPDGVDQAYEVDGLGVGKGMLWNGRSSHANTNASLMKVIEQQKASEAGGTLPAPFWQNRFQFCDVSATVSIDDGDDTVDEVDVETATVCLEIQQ
# [3] = molecular target: AMP-activated protein kinase, AMPK (Homo sapiens) (UniProt P54646+O43741+P54619+Q9UGJ0+Q9Y478+Q13131+Q9UGI9); test: AMP-dependent Kinase enzyme assay. An in vitro enzyme assay that detects ADP turnover that is directly proportional to AMPK activity. This uses naive AMPK that is activated during the assay with MK-8722; type: functional; conditions: 30 µM
# [4] = molecular target: Sialic acid-binding Ig-like lectin 9 (Homo sapiens) (UniProt Q9Y336); test: Hs-Siglec9 ALPHAscreen SOP 20170721; conditions: 10 µM
# Trypanosoma cruzi = test: Trypanosoma cruzi phosphomannomutase and mannose-1-phosphate guanylyltransferase assay; type: functional; conditions: 10 µM
# [5] = molecular target: T2, Arginase-2, mitochondrial (Homo sapiens) (UniProt P78540); test: in vitro enzyme assay to detect the production of urea directly proportional to the activity of Arginase II; type: functional; conditions: 33.3 µM; note: in the data most compounds retested in dose-response had high values
# T2 sequence (whole entry): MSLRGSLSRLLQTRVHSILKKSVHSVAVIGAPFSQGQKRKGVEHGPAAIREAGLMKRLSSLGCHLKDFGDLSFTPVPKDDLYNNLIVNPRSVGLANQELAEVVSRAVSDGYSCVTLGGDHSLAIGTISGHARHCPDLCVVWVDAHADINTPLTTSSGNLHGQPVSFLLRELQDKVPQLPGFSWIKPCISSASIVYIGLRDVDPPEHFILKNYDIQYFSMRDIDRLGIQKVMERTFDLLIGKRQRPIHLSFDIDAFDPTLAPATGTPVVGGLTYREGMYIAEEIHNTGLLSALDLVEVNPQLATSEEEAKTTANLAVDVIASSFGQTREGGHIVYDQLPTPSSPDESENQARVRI
# [6] = molecular target: T3, Proteasome subunit beta (Trypanosoma cruzi) (UniProt O96673); test: Trypanosoma cruzi proteasome chymotrypsin-like activity (TcProtChymo) assay.; note: in the data most compounds retested in dose-response had high values; type: functional; conditions: 9.37 µM
# T3 sequence (whole entry): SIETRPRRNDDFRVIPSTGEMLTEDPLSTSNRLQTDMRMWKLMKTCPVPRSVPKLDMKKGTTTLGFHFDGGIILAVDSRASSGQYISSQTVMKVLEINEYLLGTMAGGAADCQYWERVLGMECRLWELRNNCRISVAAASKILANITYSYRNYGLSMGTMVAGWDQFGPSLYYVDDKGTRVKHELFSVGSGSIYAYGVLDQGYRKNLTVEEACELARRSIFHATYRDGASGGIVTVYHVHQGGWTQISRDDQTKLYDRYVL
# Homo sapiens = species: Homo sapiens; test: To identify inhibition of the IFN signalling (Jak-Stat) pathway via expression of an eGFP reporter gene under the control of an IFN-stimulated response element (ISRE) containing MxA promoter.; type: functional; conditions: 30 µM
# [7] = molecular target: T4, Tyrosyl-tRNA synthetase, putative (Trypanosoma cruzi (strain CL Brener)) (UniProt Q4DSP6); test: Trypanosoma cruzi tyrosyl tRNA synthetase (TcYRS) _High Tyrosine SOP; type: functional; conditions: 30 µM; note: in the data most compounds retested in dose-response had high values
# T4 sequence (whole entry): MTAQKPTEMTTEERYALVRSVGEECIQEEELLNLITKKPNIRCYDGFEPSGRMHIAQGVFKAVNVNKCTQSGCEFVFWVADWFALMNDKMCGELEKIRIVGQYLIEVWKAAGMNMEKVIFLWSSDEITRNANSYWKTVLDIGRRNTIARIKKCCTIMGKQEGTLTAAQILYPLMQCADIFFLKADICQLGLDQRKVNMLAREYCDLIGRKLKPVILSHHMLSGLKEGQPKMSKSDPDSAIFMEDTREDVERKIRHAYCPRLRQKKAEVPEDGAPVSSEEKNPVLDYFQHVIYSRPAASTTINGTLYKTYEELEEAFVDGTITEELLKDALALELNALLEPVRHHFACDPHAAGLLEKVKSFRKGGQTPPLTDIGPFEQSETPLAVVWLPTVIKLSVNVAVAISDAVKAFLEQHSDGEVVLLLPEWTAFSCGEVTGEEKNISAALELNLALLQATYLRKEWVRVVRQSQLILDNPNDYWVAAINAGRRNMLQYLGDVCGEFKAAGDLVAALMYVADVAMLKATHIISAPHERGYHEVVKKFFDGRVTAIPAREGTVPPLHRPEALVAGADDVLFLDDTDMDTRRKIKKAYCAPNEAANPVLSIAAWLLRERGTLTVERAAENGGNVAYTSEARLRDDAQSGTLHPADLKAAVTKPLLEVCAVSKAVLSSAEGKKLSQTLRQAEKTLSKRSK
# [8] = molecular target: T4, Tyrosyl-tRNA synthetase, putative (Trypanosoma cruzi (strain CL Brener)); test: Trypanosoma cruzi tyrosyl tRNA synthetase (TcYRS) SOP; type: functional; conditions: 30 µM
# [9] = molecular target: Chromo domain-containing protein 1 (Saccharomyces cerevisiae (strain ATCC 204508 / S288c) (Baker's yeast)) (UniProt P32657); test: ScCHD-1 Enzyme Inhibition Assay; type: functional; conditions: 30 µM; note: in the data most compounds retested in dose-response had high values
# Chromo domain-containing protein 1 (Saccharomyces cerevisiae (strain ATCC 204508 / S288c) (Baker's yeast)), sequence (P32657 whole entry, the tested form may be a part): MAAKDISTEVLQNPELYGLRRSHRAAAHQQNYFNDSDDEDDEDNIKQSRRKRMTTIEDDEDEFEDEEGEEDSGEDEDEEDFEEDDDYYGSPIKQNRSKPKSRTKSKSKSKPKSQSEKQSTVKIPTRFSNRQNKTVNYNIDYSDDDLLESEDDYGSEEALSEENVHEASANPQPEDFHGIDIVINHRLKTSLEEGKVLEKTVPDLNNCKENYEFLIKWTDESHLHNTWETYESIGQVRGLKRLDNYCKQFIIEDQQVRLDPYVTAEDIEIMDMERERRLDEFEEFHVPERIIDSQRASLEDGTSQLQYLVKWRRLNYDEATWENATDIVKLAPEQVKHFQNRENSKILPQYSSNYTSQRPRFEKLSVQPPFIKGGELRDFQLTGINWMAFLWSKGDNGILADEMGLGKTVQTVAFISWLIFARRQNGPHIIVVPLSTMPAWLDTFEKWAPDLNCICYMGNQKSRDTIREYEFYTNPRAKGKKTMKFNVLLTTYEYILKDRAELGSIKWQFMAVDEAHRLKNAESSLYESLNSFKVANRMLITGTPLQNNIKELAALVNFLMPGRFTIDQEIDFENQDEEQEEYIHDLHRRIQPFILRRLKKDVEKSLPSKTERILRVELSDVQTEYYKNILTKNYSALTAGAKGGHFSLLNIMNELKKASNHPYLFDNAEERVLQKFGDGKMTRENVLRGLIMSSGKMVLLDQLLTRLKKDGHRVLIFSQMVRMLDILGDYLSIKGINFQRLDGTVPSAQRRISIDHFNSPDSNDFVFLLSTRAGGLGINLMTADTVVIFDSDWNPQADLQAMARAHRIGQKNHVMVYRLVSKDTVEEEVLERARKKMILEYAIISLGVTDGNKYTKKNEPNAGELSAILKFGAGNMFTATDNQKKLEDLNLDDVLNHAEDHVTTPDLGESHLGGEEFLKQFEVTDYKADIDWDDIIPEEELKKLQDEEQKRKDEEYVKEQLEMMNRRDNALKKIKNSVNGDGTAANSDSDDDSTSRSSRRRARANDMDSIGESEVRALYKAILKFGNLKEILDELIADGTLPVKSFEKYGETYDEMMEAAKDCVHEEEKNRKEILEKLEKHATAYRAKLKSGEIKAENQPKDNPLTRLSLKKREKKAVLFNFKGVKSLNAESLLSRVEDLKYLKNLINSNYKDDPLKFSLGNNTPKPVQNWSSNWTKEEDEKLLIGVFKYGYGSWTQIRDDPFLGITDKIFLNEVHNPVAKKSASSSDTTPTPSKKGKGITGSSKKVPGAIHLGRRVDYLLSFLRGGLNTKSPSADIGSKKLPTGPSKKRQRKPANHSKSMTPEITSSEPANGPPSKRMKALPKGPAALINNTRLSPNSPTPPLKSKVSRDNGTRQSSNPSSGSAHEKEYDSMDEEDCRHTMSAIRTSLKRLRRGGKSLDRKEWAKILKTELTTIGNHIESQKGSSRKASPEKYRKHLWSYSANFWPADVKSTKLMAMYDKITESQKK
# Sialic acid-binding Ig-like lectin 9 (Homo sapiens), sequence (Q9Y336 whole entry): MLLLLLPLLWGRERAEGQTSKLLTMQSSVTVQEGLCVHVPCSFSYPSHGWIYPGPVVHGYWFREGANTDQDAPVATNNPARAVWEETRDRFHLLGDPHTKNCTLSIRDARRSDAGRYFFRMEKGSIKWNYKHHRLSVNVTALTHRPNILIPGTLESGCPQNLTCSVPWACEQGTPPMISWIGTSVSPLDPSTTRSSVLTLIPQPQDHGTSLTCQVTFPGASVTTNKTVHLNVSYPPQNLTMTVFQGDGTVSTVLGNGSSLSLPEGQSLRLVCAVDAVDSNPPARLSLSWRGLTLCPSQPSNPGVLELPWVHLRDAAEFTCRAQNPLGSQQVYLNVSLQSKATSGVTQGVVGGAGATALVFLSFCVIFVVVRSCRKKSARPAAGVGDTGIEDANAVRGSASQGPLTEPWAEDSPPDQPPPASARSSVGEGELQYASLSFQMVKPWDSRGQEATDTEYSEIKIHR
# Protein translocase subunit SecA (Escherichia coli (strain K12)), sequence (P10408 whole entry): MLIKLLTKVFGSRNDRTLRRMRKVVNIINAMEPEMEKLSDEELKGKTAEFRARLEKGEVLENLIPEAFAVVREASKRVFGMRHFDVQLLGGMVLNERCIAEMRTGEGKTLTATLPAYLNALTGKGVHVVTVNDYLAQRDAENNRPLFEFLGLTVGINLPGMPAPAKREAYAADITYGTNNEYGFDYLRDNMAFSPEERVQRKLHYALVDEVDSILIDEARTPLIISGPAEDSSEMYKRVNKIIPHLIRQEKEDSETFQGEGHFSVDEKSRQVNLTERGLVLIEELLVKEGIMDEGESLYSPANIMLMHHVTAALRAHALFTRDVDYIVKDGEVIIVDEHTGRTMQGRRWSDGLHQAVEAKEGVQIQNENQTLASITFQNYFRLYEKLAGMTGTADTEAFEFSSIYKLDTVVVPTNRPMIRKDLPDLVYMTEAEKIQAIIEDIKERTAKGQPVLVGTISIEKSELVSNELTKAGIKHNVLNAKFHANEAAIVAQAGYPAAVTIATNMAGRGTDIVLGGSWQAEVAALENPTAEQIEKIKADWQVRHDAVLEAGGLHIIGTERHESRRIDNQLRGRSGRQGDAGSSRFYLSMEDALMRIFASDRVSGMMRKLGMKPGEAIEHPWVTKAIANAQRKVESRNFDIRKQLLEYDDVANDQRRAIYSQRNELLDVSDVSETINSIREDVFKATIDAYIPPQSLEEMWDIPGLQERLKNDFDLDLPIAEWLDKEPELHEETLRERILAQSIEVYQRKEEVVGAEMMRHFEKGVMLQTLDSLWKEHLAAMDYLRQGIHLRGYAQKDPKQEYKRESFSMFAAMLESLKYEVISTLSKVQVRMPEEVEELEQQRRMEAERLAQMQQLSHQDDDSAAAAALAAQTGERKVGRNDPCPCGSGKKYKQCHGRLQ
SMILES,Percent Effect [1],Percent Effect [2],Percent Effect [3],Percent Effect [4],Percent Effect (Trypanosoma cruzi),Percent Effect [5],Percent Effect [6],Percent Effect (Homo sapiens),Percent Effect [7],Percent Effect [8],Percent Effect [9]
CC(C)Cc1noc(CN2CCOC(Cn3cncn3)C2)n1 (stereo unspecified),-1.12%,10.8%,2.5%,-4.71%,-6.22%,4.25%,0.718%,16.7%,0%,13.4%,-0.689%
CC(=O)Nc1nc(C(=O)NC(C)c2ccc(F)cc2)cs1 (stereo unspecified),-2.72%,15.6%,16.6%,-7.49%,6.76%,-9.05%,11.1%,-15.4%,8.57%,21.2%,-24.3%
CC(NC(=O)NCc1cc[nH]n1)c1ccc2c(c1)CCC(=O)N2 (stereo unspecified),-3.48%,13%,-2.39%,10.7%,5.43%,0.712%,4.9%,4.17%,4.85%,21.9%,-9.64%
COc1cccc(CNC(=O)CC2CSc3ncc(C)c(=O)n32)c1 (stereo unspecified),-1.02%,15.6%,31.4%,-9.59%,-5.03%,3.23%,13.9%,16.4%,5.29%,3.85%,-9.11%
CC1CN(C(=O)c2ccn(-c3cccc(Cl)c3)n2)CCO1 (stereo unspecified),-7.39%,20.8%,0.341%,6.09%,7.87%,-2.13%,17.4%,16.3%,8.74%,24.4%,-10.1%
O=C1CN(Cc2nnc(-c3ccc(Br)o3)o2)CCN1,-0.248%,4.17%,-1.21%,-1.55%,0.486%,1.32%,21.2%,-4.7%,7.37%,0%,-3.99%
COc1ccc(CN2CCCC2Cn2nc(C)nc2C)cc1F (stereo unspecified),-3.83%,6.33%,4.88%,0.831%,-0.718%,2.8%,8.58%,3.7%,5.21%,7.59%,-16.6%
Cc1nnc(NC(=O)NCc2ccc(N3CCN(C)CC3)nc2)s1,-5%,15.8%,-3.09%,-1.76%,-5.32%,-0.36%,13.6%,3.4%,5.42%,18.5%,-9.38%
Cn1ccnc1CN1CCCN(C(=O)c2ccc3c(c2)COC3)CC1,-5.22%,18.4%,0.632%,-6.65%,-6.44%,3.24%,7.7%,-1.32%,4.43%,11.1%,-7.65%
Cc1nc(C)n(CC2CCCN2CCCOc2ccc(F)cc2)n1 (stereo unspecified),-4.9%,-15.2%,-12.2%,-1.58%,7.84%,0%,8.93%,7.36%,8.37%,13.9%,-6.25%
CC(C(=O)NCc1ccnc(N2CCN(C)CC2)c1)n1cccn1 (stereo unspecified),-0.897%,0%,-0.213%,6.59%,7.14%,3.06%,-4.18%,1.68%,0.49%,7.32%,-5.23%
